Here are results for 57 molecules from the supplement of paper PMC7724964.

± gives the standard deviation of the averaged measurements.

Sequence of PCNA 1-261 PCNA_N+PCNA_C (domain begin residue: 1, domain end residue: 261), P12004 (P12004 whole entry): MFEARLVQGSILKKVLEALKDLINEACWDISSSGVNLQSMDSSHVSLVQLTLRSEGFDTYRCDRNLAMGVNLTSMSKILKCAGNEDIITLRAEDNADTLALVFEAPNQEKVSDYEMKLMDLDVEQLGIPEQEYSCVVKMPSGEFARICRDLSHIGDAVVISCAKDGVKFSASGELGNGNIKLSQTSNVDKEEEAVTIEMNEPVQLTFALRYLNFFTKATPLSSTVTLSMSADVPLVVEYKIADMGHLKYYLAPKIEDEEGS

The target of the first test is PDCD6 23-191 EF-hand_5+EF-hand_7 (domain begin residue: 23, domain end residue: 191), O75340. Nature of the test: phage ELISA signal ratio (GST-PRM binding over GST background); higher = stronger binding of peptide-phage to the PRM. In outline: (§1)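 Each value is the phage ELISA signal on the glutathione S-transferase (GST)-domain fusion divided by the signal on GST alone. Human peptide recognition domains were expressed in 96-well plates, fused to the C-terminus of GST, and selected against an M13 phage library carrying randomized, cysteine-free, glycine-flanked hexadecapeptides on the gene-8 major coat protein. After five selection rounds, approximately 48 individual clones from rounds 4 and 5 were tested by phage ELISA, and positive clones were sequenced.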
Sequence of PDCD6 23-191 EF-hand_5+EF-hand_7 (domain begin residue: 23, domain end residue: 191), O75340 (O75340 whole entry, the tested form may be a part): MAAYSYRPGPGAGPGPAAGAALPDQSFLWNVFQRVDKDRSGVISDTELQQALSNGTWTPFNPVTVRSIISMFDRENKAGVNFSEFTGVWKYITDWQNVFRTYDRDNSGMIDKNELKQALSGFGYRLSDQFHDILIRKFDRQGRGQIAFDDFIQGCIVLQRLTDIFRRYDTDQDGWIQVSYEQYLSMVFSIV
Background: ELISA stands for enzyme-linked immunosorbent assay.
For VNYGWTPEVTWWLHEA, the “phage ELISA signal ratio” value was determined as 14.4.
With MPQFGWEEWVLDGIHF, the “phage ELISA signal ratio” value turned out to be 20.2.
The same measure, in the same setting: with MDMPYGWMQWVSTEPV the figure was 25.4; with AQWPMDIGWAPWLLDV, 26.8; with WAPWVFMDDAPFDSMV, 24.8.
Same read-out and setting: with MSVEPYMPPYGWAEWV the figure was 22.3.
The same measure, in the same setting: with QQMLYGWGPMVQEMLV the figure was 25.4; with LVGEMSRNVGWAAWVF, 18.1.
LISGMNGWNYGWADWV: the “phage ELISA signal ratio” value was 25.8.
The same measure, in the same setting: with VSMTQSESYGWQPWVV the figure was 27.1; with WAEWVFSDEDPPGHMV, 23; with VDYGWVWESAYTPPMQ, 26.1.
On the same count and under the same terms, in the case of VFYGWQDWVVPGDWDV it was 28 ± 2.8; in that of LQLEPYGWMDWTWQTA, 21.9; in that of VFEPTLASYGWAHWAV, 25.1.
On the same count and under the same terms, in the case of MYGWGPLLMEMNPWQW it was 20.8; in that of YGWNQILLDESVFHMV, 26.9; in that of SFLPVSYGWAPWLIET, 24.1.

For the next test, the target named is NXF1 203-359 LRR_1 (domain begin residue: 203, domain end residue: 359). The description is as above. In outline: as §1
Regarding FEMLWREHMEKFDVEV, the “phage ELISA signal ratio” value amounted to 28.4.
The same measure, in the same setting: with PNFEDYWRTAEQWHQP the figure was 25.4; with VQMWSFEQIWVEHMMG, 20.1; with FEELWLKHTAVSKTTE, 32.5.
The same measure, in the same setting: in the case of FENYWKGYQEVPLESR it was 18.9; in that of FETLWARHAQGQTQVE, 22.

Another test has as its target PAF1 165-376 Paf1 (domain begin residue: 165, domain end residue: 376), Q8N7H5. The test is described as above. The gist of the method: as §1
MDIWDEMALSINPYMY: the “phage ELISA signal ratio” value was found to be 4.38.
Turning to SELWDHWIEWNDVYQT, the “phage ELISA signal ratio” value is 3.06.
Same read-out and setting: with IEVYSYMENMYDHPPV the figure was 3.73.
Same read-out and setting: in the case of QVDMMSQLFMMADQWN it was 4.55.
Take WDFPGWSADQMPFSQS: the “phage ELISA signal ratio” value was determined as 4.24.
The same measure, in the same setting: with WEQQWFEWTHIEGQDD the figure was 2.51.

The target in another test is NXF1 565-619 TAP_C (domain begin residue: 565, domain end residue: 619). The description is as above. The gist of the method:
as §1
MAGPESLNFSWDYIMN: the “phage ELISA signal ratio” value is 13.4.
Still for that read-out and setting: in the case of EIEEFSFTWQPEWEVR it was 8.54; in that of GIPYPDFNWENISTLV, 6.41; in that of GDFGPDWFSFAWTEEM, 13.4.
The same measure, in the same setting: with SMEMMNFTWDPEWFIE the figure was 12.9.
The same measure, in the same setting: in the case of YPIEQFSFDIWDQMVE it was 12; in that of EFINFTWMEAMGTPNS, 13.2; in that of VVQIEGFDFQWKPEWF, 13.2.
Regarding DIPFSFQWSTDMHPVS, the “phage ELISA signal ratio” value was found to be 6.7.

The target of a further test is PABPC1 544-623 PABP (domain begin residue: 544, domain end residue: 623). The description is as above. The gist of the method: as §1
In the case of KPVPSFWVDWHVQAMT, the “phage ELISA signal ratio” value is 20.9.
As to QQLADIPTYEWLQRNH, the “phage ELISA signal ratio” value was determined as 27.
Same read-out and setting: with TIDWESVIKTYSPWLD the figure was 29.8; with LPGEYNMMEWRQAVMG, 3.49.

The next test has as its target PCNA 1-261 PCNA_N+PCNA_C (domain begin residue: 1, domain end residue: 261), P12004. Described as above. In outline:
as §1
GARQTLITDWLMVSSD: the “phage ELISA signal ratio” value was 15.6.

In another test the target is T1, NUP98 730-880 Nucleoporin2 (domain begin residue: 730, domain end residue: 880), P52948.
T1 chain: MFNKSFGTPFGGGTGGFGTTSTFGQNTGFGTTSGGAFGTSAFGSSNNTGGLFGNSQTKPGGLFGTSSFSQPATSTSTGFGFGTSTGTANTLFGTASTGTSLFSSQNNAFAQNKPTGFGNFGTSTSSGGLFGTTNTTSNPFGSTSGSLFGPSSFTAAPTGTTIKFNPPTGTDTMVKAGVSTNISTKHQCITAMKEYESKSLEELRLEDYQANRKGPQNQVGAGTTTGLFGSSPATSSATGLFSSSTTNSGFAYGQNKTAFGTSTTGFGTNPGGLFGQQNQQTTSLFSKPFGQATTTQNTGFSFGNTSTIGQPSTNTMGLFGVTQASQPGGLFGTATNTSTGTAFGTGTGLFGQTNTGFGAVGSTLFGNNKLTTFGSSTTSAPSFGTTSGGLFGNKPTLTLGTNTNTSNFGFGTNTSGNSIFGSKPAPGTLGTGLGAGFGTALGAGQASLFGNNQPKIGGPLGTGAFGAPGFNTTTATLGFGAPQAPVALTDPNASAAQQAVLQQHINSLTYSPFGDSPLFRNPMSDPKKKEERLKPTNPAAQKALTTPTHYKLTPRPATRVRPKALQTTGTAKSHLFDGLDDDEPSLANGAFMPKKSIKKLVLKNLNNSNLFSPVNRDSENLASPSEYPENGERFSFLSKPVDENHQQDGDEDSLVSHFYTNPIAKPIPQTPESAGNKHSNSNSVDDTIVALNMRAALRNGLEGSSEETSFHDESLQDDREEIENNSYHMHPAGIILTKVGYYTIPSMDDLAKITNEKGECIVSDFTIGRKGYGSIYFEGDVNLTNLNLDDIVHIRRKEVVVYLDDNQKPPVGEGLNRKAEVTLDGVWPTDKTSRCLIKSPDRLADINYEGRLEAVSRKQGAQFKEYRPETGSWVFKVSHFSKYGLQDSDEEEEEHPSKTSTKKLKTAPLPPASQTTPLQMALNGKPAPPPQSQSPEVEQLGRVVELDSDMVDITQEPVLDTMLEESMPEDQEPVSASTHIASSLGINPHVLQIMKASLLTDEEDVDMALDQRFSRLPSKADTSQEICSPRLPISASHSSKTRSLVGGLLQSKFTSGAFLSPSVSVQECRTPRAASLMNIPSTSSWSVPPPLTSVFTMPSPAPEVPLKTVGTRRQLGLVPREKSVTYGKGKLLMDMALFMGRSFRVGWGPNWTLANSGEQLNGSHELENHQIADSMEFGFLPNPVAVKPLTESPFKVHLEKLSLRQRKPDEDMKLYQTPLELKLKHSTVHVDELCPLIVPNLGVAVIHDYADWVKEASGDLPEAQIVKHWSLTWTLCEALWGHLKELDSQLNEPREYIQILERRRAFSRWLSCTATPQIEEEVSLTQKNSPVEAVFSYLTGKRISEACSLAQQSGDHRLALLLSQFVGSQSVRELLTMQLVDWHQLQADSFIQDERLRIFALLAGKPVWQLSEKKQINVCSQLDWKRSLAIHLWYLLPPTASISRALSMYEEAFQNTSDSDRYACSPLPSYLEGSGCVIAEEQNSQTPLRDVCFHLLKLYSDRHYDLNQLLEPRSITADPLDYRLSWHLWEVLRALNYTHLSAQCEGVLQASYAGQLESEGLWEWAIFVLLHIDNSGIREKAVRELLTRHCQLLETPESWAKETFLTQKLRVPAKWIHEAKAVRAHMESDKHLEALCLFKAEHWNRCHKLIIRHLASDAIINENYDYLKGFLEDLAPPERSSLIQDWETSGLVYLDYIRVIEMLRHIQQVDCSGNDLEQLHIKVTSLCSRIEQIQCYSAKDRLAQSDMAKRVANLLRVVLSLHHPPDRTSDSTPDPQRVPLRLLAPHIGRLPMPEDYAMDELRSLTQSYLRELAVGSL
The test is described as above. In outline:
as §1
For MWEPELYDDFHEAVTY, the “phage ELISA signal ratio” value is 18.1.
The same measure, in the same setting: with WFGWDAQMTEQEDELW the figure was 5.91.
Still for that read-out and setting: with WAEWDASQPDWVPEYQ the figure was 4.87; with QGWMPWDPQDLDWWVG, 7.31.
The same measure, in the same setting: with GYGWEELPPIMTVAPD the figure was 23.2; with WVGNNDWENEWPWVIL, 7.89.

The target in a further test is PCMT1 1-227 PCMT (domain begin residue: 1, domain end residue: 227), P22061. The test is described as above. In outline: as §1
Sequence of PCMT1 1-227 PCMT (domain begin residue: 1, domain end residue: 227), P22061 (P22061 whole entry): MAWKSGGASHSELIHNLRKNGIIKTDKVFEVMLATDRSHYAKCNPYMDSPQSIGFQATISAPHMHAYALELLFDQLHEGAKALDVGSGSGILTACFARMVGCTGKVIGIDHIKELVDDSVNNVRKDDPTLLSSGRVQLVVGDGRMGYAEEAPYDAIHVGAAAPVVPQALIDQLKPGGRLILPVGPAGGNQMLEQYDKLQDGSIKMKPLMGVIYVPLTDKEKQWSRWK
For VHWDPYWFLEDNFSNL, the “phage ELISA signal ratio” value worked out at 19.9.
Regarding HEFWALYDAMPMRSYV, the “phage ELISA signal ratio” value was determined as 30.9.
Same read-out and setting: with FYMWQVIDAQAYVDWI the figure was 4.8; with SHNWWHIIEAQEAMAW, 16.

A further test has as its target T2, NXT1 1-140 NTF2 (domain begin residue: 1, domain end residue: 140), Q9UKK6.
T2 chain: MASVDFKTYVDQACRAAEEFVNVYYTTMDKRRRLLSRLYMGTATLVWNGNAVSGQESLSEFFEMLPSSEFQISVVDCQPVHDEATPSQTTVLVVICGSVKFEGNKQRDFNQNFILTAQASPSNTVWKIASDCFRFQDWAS
Described as above. In outline:
as §1
MWIYNEKWDMFLPYKL: the “phage ELISA signal ratio” value was found to be 20.3.
As to QYNFLWEHLVQPRPAT, the “phage ELISA signal ratio” value was found to be 16.1.
Same read-out and setting: in the case of EQKQTDSFYWIWQHLD it was 3.56.
